Reference: publication PMC11006913
Changes are numbered by the printed parent chain.

Legend:
Experiment in all cases: PBM; 200 nM protein, PBS
Details in all cases: dsDNA, one strand shown
HOXB9 [1] = molecular target: HOXB9 (Homo sapiens, UniProt P17482 171-250, T197M)
HOXA4 [2] = molecular target: HOXA4 (Homo sapiens, UniProt Q00056 201-287, W262R)
HOXC9 [3] = molecular target: HOXC9 (Homo sapiens, UniProt P31274 178-260, K195R)
HOXA4 [4] = molecular target: HOXA4 (Homo sapiens, UniProt Q00056 201-287, R217L)
Chain of HOXA4 (Homo sapiens, UniProt Q00056 201-287, R217L) (Q00056 201-287 R217L): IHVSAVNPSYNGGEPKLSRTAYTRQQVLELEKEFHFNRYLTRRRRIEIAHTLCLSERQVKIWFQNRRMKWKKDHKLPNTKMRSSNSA

HOXB9 [5] = molecular target: HOXB9 (Homo sapiens, UniProt P17482 171-250)
Chain of HOXB9 (Homo sapiens, UniProt P17482 171-250) (P17482 171-250): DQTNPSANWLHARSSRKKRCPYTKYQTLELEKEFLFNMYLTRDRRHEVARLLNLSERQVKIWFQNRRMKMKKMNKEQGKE

HOXC9 [6] = molecular target: HOXC9 (Homo sapiens, UniProt P31274 178-260)
Chain of HOXC9 (Homo sapiens, UniProt P31274 178-260) (P31274 178-260): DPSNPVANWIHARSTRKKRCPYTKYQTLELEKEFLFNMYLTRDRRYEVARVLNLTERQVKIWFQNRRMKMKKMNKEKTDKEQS

HOXC9 [7] = molecular target: HOXC9 (Homo sapiens, UniProt P31274 178-260, R193K)
Chain of HOXC9 (Homo sapiens, UniProt P31274 178-260, R193K) (P31274 178-260 R193K): as the sequence (P31274 178-260) above, with R16K counted along it

HOXA4 [8] = molecular target: HOXA4 (Homo sapiens, UniProt Q00056 201-287)
Chain of HOXA4 (Homo sapiens, UniProt Q00056 201-287) (Q00056 201-287): as the sequence (Q00056 201-287 R217L) above, with L17R counted along it

HOXB9 [9] = molecular target: HOXB9 (Homo sapiens, UniProt P17482 171-250, R186Q)
Chain of HOXB9 (Homo sapiens, UniProt P17482 171-250, R186Q) (P17482 171-250 R186Q): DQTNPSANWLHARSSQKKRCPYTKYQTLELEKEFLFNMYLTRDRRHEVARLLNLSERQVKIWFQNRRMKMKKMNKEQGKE

HOXC9 [10] = molecular target: HOXC9 (Homo sapiens, UniProt P31274 178-260, R222W)
Chain of HOXC9 (Homo sapiens, UniProt P31274 178-260, R222W) (P31274 178-260 R222W): as the sequence (P31274 178-260) above, with R45W counted along it

HOXA4 [11] = molecular target: HOXA4 (Homo sapiens, UniProt Q00056 201-287, W262F)
Chain of HOXA4 (Homo sapiens, UniProt Q00056 201-287, W262F) (Q00056 201-287 W262F): as the sequence (Q00056 201-287 R217L) above, with L17R, W62F counted along it

VENTX [12] = molecular target: T1, VENTX (Homo sapiens, UniProt O95231 78-163, R121Q)
T1 sequence: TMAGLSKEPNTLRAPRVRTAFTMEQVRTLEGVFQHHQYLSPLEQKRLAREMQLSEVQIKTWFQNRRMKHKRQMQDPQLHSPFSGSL

VENTX [13] = molecular target: T2, VENTX (Homo sapiens, UniProt O95231 78-163)
T2 sequence: T1 sequence with Q44R

VENTX [14] = molecular target: T3, VENTX (Homo sapiens, UniProt O95231 78-163, Y115F)
T3 sequence: T1 sequence with Y38F, Q44R

CRX = CRX (Homo sapiens, UniProt O43186 26-111, R41L)
Chain of CRX (O43186 26-111 R41L): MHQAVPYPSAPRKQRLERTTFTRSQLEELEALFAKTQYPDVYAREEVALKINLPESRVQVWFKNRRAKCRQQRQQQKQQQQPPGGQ

HOXA7 [15] = molecular target: HOXA7 (Homo sapiens, UniProt P31268 116-202)
Chain of HOXA7 (Homo sapiens, UniProt P31268 116-202) (P31268 116-202): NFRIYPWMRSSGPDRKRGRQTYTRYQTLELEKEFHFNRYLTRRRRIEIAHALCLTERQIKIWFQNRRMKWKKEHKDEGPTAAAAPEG

HOXC10 [16] = molecular target: HOXC10 (Homo sapiens, UniProt Q9NYD6 254-340)
Chain of HOXC10 (Homo sapiens, UniProt Q9NYD6 254-340) (Q9NYD6 254-340): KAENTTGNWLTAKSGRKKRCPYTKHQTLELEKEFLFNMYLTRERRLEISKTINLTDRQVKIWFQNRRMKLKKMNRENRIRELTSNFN

PAX4 [17] = molecular target: T4, PAX4 (Homo sapiens, UniProt O43316 9-242, R200K)
T4 sequence: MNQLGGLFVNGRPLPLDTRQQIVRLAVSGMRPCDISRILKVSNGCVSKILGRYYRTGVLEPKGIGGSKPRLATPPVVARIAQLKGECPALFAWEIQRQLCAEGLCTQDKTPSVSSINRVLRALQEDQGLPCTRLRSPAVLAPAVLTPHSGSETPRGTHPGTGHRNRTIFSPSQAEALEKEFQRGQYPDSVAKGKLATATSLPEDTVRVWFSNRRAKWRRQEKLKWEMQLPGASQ

HOXB6 [18] = molecular target: HOXB6 (Homo sapiens, UniProt P17509 132-218, K202E)
Chain of HOXB6 (Homo sapiens, UniProt P17509 132-218, K202E) (P17509 132-218 K202E): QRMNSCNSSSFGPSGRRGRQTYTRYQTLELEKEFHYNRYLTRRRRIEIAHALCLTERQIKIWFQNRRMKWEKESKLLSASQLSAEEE

HOXB4 = HOXB4 (Homo sapiens, UniProt P17483 148-234, V174I)
Chain of HOXB4 (P17483 148-234 V174I): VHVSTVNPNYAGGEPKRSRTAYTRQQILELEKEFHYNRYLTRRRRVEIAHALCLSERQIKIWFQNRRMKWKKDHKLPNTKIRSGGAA

HOXC10 [19] = molecular target: HOXC10 (Homo sapiens, UniProt Q9NYD6 254-340, K271E)
Chain of HOXC10 (Homo sapiens, UniProt Q9NYD6 254-340, K271E) (Q9NYD6 254-340 K271E): as the sequence (Q9NYD6 254-340) above, with K18E counted along it

HOXA7 [20] = molecular target: HOXA7 (Homo sapiens, UniProt P31268 116-202, W177C)
Chain of HOXA7 (Homo sapiens, UniProt P31268 116-202, W177C) (P31268 116-202 W177C): as the sequence (P31268 116-202) above, with W62C counted along it

HOXB6 [21] = molecular target: HOXB6 (Homo sapiens, UniProt P17509 132-218)
Chain of HOXB6 (Homo sapiens, UniProt P17509 132-218) (P17509 132-218): as the sequence (P17509 132-218 K202E) above, with E71K counted along it

PAX4 [22] = molecular target: T5, PAX4 (Homo sapiens, UniProt O43316 9-242)
T5 sequence: T4 sequence with K192R

PAX4 [23] = molecular target: T6, PAX4 (Homo sapiens, UniProt O43316 9-242, R200Q)
T6 sequence: T4 sequence with K192Q

PAX4 [24] = molecular target: T7, PAX4 (Homo sapiens, UniProt O43316 9-242, F177V)
T7 sequence: T4 sequence with F169V, K192R

PAX4 [25] = molecular target: T8, PAX4 (Homo sapiens, UniProt O43316 9-242, F177Y)
T8 sequence: T4 sequence with F169Y, K192R

PAX4 [26] = molecular target: T9, PAX4 (Homo sapiens, UniProt O43316 9-242, R227W)
T9 sequence: T4 sequence with K192R, R219W

Chain of HOXC9 (Homo sapiens, UniProt P31274 178-260, K195R) (P31274 178-260 K195R): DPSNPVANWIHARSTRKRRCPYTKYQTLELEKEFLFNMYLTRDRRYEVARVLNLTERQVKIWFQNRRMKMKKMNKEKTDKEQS
Chain of HOXB9 (Homo sapiens, UniProt P17482 171-250, T197M) (P17482 171-250 T197M): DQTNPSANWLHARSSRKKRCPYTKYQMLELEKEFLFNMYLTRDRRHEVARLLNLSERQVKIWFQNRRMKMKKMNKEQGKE
Chain of HOXA4 (Homo sapiens, UniProt Q00056 201-287, W262R) (Q00056 201-287 W262R): as the sequence (Q00056 201-287 R217L) above, with L17R, W62R counted along it

With CCCGGTTC the binding signal (HOXB9 [1]) was 8.56 upbm affinity estimate (log intensity, higher = more binding, comparable within an allelic series), the binding signal (HOXA4 [2]) was 9.88 upbm affinity estimate (log intensity, higher = more binding, comparable within an allelic series) and the binding signal (HOXC9 [3]) was 9.5 upbm affinity estimate (log intensity, higher = more binding, comparable within an allelic series). The binding signal (HOXA4 [4]) was 9.82 upbm affinity estimate (log intensity, higher = more binding, comparable within an allelic series), the binding signal (HOXB9 [5]) was 8.35 upbm affinity estimate (log intensity, higher = more binding, comparable within an allelic series) and the binding signal (HOXC9 [6]) was 9.62 upbm affinity estimate (log intensity, higher = more binding, comparable within an allelic series). For the same sequence, the binding signal (HOXC9 [7]) was 9.59 upbm affinity estimate (log intensity, higher = more binding, comparable within an allelic series), the binding signal (HOXA4 [8]) was 9.74 upbm affinity estimate (log intensity, higher = more binding, comparable within an allelic series) and the binding signal (HOXB9 [9]) was 8.47 upbm affinity estimate (log intensity, higher = more binding, comparable within an allelic series). For the same sequence, the binding signal (HOXC9 [10]) was 9.68 upbm affinity estimate (log intensity, higher = more binding, comparable within an allelic series) and the binding signal (HOXA4 [11]) was 9.9 upbm affinity estimate (log intensity, higher = more binding, comparable within an allelic series).

In the case of CCTAATCG, the binding signal (VENTX [12]) is reported as 11.4 upbm affinity estimate (log intensity, higher = more binding, comparable within an allelic series), the binding signal (VENTX [13]) is reported as 12.5 upbm affinity estimate (log intensity, higher = more binding, comparable within an allelic series) and the binding signal (VENTX [14]) is reported as 11.3 upbm affinity estimate (log intensity, higher = more binding, comparable within an allelic series). The binding signal (CRX) was 10.8 upbm affinity estimate (log intensity, higher = more binding, comparable within an allelic series).

With CATTAATA the binding signal (HOXB9 [1]) was 10.2 upbm affinity estimate (log intensity, higher = more binding, comparable within an allelic series), the binding signal (HOXC9 [3]) was 12.7 upbm affinity estimate (log intensity, higher = more binding, comparable within an allelic series) and the binding signal (HOXA7 [15]) was 11.5 upbm affinity estimate (log intensity, higher = more binding, comparable within an allelic series). For the same sequence, the binding signal (HOXC10 [16]) was 12.2 upbm affinity estimate (log intensity, higher = more binding, comparable within an allelic series), the binding signal (PAX4 [17]) was 11.6 upbm affinity estimate (log intensity, higher = more binding, comparable within an allelic series) and the binding signal (HOXB6 [18]) was 10.1 upbm affinity estimate (log intensity, higher = more binding, comparable within an allelic series). For the same sequence, the binding signal (HOXB9 [5]) was 12 upbm affinity estimate (log intensity, higher = more binding, comparable within an allelic series), the binding signal (HOXB4) was 13.6 upbm affinity estimate (log intensity, higher = more binding, comparable within an allelic series) and the binding signal (HOXC9 [6]) was 12.6 upbm affinity estimate (log intensity, higher = more binding, comparable within an allelic series). The binding signal (HOXC9 [7]) was 12.6 upbm affinity estimate (log intensity, higher = more binding, comparable within an allelic series), the binding signal (HOXC10 [19]) was 11.9 upbm affinity estimate (log intensity, higher = more binding, comparable within an allelic series) and the binding signal (HOXB9 [9]) was 11.7 upbm affinity estimate (log intensity, higher = more binding, comparable within an allelic series). For the same sequence, the binding signal (HOXC9 [10]) was 11.1 upbm affinity estimate (log intensity, higher = more binding, comparable within an allelic series), the binding signal (HOXA7 [20]) was 9 upbm affinity estimate (log intensity, higher = more binding, comparable within an allelic series) and the binding signal (HOXB6 [21]) was 11.9 upbm affinity estimate (log intensity, higher = more binding, comparable within an allelic series).

With CGATTACG the binding signal (VENTX [12]) was 10.5 upbm affinity estimate (log intensity, higher = more binding, comparable within an allelic series), the binding signal (HOXA7 [15]) was 9.64 upbm affinity estimate (log intensity, higher = more binding, comparable within an allelic series) and the binding signal (HOXA7 [20]) was 8.74 upbm affinity estimate (log intensity, higher = more binding, comparable within an allelic series).

For CGCATTAA, the binding signal (VENTX [12]) was 10.5 upbm affinity estimate (log intensity, higher = more binding, comparable within an allelic series), the binding signal (PAX4 [17]) was 11.7 upbm affinity estimate (log intensity, higher = more binding, comparable within an allelic series) and the binding signal (VENTX [14]) was 10.6 upbm affinity estimate (log intensity, higher = more binding, comparable within an allelic series). For the same sequence, the binding signal (PAX4 [22]) was 12.1 upbm affinity estimate (log intensity, higher = more binding, comparable within an allelic series), the binding signal (PAX4 [23]) was 11.6 upbm affinity estimate (log intensity, higher = more binding, comparable within an allelic series) and the binding signal (PAX4 [24]) was 10.4 upbm affinity estimate (log intensity, higher = more binding, comparable within an allelic series). For the same sequence, the binding signal (PAX4 [25]) was 11 upbm affinity estimate (log intensity, higher = more binding, comparable within an allelic series), the binding signal (PAX4 [26]) was 10.9 upbm affinity estimate (log intensity, higher = more binding, comparable within an allelic series) and the binding signal (CRX) was 10.9 upbm affinity estimate (log intensity, higher = more binding, comparable within an allelic series).
